In PubChem BioAssay AID588342 (National Center for Advancing Translational Sciences (NCATS), 2011):
About 25,000 (6.9%) of roughly 360,000 compounds were called active. Inconclusive results (about 9%) are left out. Calls come from the whole dose curve; as a rule, active = well fitted inhibition curve with a large enough effect; inconclusive = small, poorly fitted or top-dose-only effect; inactive = flat fitted curve, though single readings scatter. Shown is part of a subset that was picked to be rich in actives. A call without a number means that no potency is given here.

Each molecule was assayed against Luciferin 4-monooxygenase (Photinus pyralis) (UniProt P08659) (assay: qHTS profiling assay for firefly luciferase inhibitor/activator using purifed enzyme and Km concentrations of substrates (counterscreen for miR-21 project)). Settings: purified FLuc, luminescence inhibition; series mostly up to 57.5 µM.
Luciferin 4-monooxygenase (Photinus pyralis), sequence (P08659 whole entry, looked up): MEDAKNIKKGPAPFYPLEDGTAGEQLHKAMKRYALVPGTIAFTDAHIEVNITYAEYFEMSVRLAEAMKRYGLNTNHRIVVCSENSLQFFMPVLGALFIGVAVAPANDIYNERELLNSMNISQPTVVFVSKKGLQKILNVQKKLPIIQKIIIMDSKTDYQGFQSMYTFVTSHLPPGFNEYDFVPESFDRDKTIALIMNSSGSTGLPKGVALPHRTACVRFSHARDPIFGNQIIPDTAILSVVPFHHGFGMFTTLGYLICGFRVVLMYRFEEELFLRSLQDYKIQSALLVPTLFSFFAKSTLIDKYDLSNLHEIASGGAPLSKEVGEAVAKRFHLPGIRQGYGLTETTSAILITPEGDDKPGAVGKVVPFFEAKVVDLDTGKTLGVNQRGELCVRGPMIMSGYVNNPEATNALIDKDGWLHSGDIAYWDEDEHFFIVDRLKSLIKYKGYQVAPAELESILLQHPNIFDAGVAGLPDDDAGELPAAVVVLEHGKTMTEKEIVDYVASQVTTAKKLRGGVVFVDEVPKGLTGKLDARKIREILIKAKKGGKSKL
Source text: MLPCN Grant: 1 R21 NS059478-01 (miR-21 grant) Assay Provider: NCGC NCGC Assay Overview: Firefly (Photinus pyralis) luciferase is one of the most commonly used transcriptional reporters for a number of reasons. It is considered one of the more dynamically responsive reporters -that is, responsive to changes in reporter transcription - as it requires no post-translational modifications and is enzymatically active directly after protein synthesis (Wood, 1998). Additionally, the half-life of the luciferase protein is short relative to other reporter-gene products (Wood, 1995). Whereas reporters with long half-lives potentially allow for increased signal due to accumulation of reporter-gene product, once accumulated in the cell, dynamic changes in reporter-gene expression may be difficult to detect(Fan and Wood, 2007; Almond et al., 2004). It has been shown that wild-type P. pyralis luciferase has a half-life of approximately […] hours in mammalian cells (Thompson et al., 1991). Firefly luciferase reporter-gene assays are also generally considered one of the most sensitive assay types (Wood, 1995; Wood, 1998). Although light produced in a bioluminescence reaction is of lower intensity than that produced during fluorescence emission, this is offset by little to no background light inherent to luminescent assays. Thus the luciferase reporter can be expressed at much lower levels than fluorescent proteins while still providing robust signal. # However, it was initially observed, in 1991, by Thompson et al., that compounds that resemble the substrates of firefly luciferase (FLuc) can act as competitive inhibitors of the enzyme, and that these compounds, upon interaction with luciferase in the cell, can actually stabilize the protein and increase its half-life. Accumulated intracellular FLuc protein can be measured as an increase in luminescence signal, upon addition of detection reagents (which contain high concentrations of FLuc substrates) commonly used in high-throughput screening. In cell-based reporter gene assays that use FLuc as the reporter gene to quantitate the potential influence of a given compound against the target biology, this apparent increase in luminescence can mistakenly be interpreted as identification of a compound that is active against the target of interest. This is the case for the miR-21 FLuc reporter gene assay used to identify inhibitors of the miR-21 pathway (PubChem AID 2289) - compounds of interest will inhibit miR-21 biogenesis/expression or activity, and are identified by causing an increase in luminescence, due to increased FLuc translation. However, FLuc inhibitory compounds that stabilize the FLuc protein will give an identical read-out, making it difficult to distinguish compounds that are active against the target from those active against FLuc. Previous profiling work to determine the prevalence of compounds that affect FLuc enzymatic activity (PubChem AID 411) identified that ~3% of the MLSMR library (then at ~72K) inhibited FLuc. […] Since the MLSMR had grown to ~350K compounds, and since it was expected that a significant percentage of compounds found active in the miR-21 FLuc assay would be FLuc inhibitors, the library was screened for activity against FLuc using a biochemical assay of purified FLuc and KM concentrations of FLuc substrates (D-luciferin and ATP).
NCGC Assay Protocol Summary: Reagents: 50mM Tris acetate, pH 7.5; 10mM Mg acetate; 10uM D-luciferin (Sigma #L9504); 10uM ATP; 0.01% Tween-20; 0.05% BSA; 10nM P. pyralis luciferase (Sigma #L9506) Control compounds used were two known firefly luciferase inhibitors (compounds (2) and (5) in Auld et al., 2010), and DMSO. […]
Note: nearly all actives have a fitted effect of over 55% in size.

Compound	Potency
Cc1cc(C)c(SCCc2ccncc2)c(C)c1	inactive
COc1ccc(CCNC(=O)c2ccc3c(c2)nc(C)n3-c2ccc(Br)cc2)cc1OC	inactive
Cc1ccc(S(=O)(=O)c2nc(-c3ccco3)oc2SCC(=O)Nc2ccc(F)cc2)cc1	inactive
CCCOc1ccc(NC(=O)CC2C(=O)N(c3ccccc3)C(=O)N2Cc2ccco2)cc1 (stereo not drawn)	inactive
Cc1ccc(-c2nc(S(=O)(=O)c3ccc(C)cc3)c(N3CCCCCC3)o2)cc1	inactive
c1ccc2c(CSCc3nc4ccccc4[nH]3)cccc2c1	10.7 µM (active)
Oc1c(CN2CCCC2)cc(COCc2ccccc2)c2cccnc12	inactive
CCn1c(CNC(=O)C23CC4CC(CC(C4)C2)C3)nnc1SCC(=O)Nc1ccc(OC)cc1	inactive
COc1ccc(-c2nc3nc(C)cc(C)n3c2Nc2c(C)cccc2C)cc1	inactive
C/C(=N/OC(=O)c1ccc(Br)cc1)c1ccc(C)cc1	6.75 µM (active)
COc1ccc2c(Sc3ccc(C)cc3)c(C(=O)NC(C)c3ccccc3)[nH]c2c1 (stereo not drawn)	inactive
COc1ccc(OC)c(CCNC(=O)CCCn2c(=O)c3cccn3c3cccnc32)c1	inactive
O=S(=O)(NCc1ccco1)c1cnc(Cl)c(Cl)c1	inactive
Cc1ccccc1NC(=O)Cn1c(=O)n(CC2CCC(C(=O)NCCc3ccccc3)CC2)c(=O)c2ccccc21 (stereo not drawn)	inactive
CCCCCCOC(=O)NCC(O)c1ccccc1 (stereo not drawn)	12 µM (active)
CCc1cnc2c(c1SCC(=O)N1CCC(C)CC1)c(=O)n(C)c(=O)n2C	inactive
COC(=O)c1sccc1NC(=O)COc1ccc(Cl)cc1	inactive
CCN(CC(=O)Nc1ccccc1OC)C(=O)CC1CC2CCC1C2 (stereo not drawn)	inactive
O=C(NCc1ccc(F)cc1)c1ccc2nc(N3CCCCC3)sc2c1	inactive
CCC(=O)N1CCc2cc(Br)cc(S(=O)(=O)CCC(=O)N3CCN(c4ccc(F)cc4)CC3)c21	inactive
CCOC(=O)c1ccc(CN(Cc2ccccc2)S(=O)(=O)c2ccc(Cl)cc2)cc1	inactive
COc1ccc(C)cc1N(C)C(=O)c1coc(=O)c2ccccc12	inactive
O=C(c1ccc(F)cc1)N1CCC(n2nnc3ccccc32)CC1	2.69 µM (active)
COc1ccc(C(=O)N2CCC(c3nc4ccccc4o3)CC2)cc1	inactive
CC(C)(C)c1csc(NC2=NS(=O)(=O)c3ccccc32)n1	1.51 µM (active)
COc1ccccc1C(=O)OCc1cc(=O)n2nc(-c3cccs3)sc2n1	inactive
CCNC(=O)c1cnn(-c2ccccc2)c1-c1ccccc1	inactive

Compound	Potency
Cc1cccc(NC(=O)c2nnn(CC(=O)Nc3ccc(C(C)C)cc3)c2N)c1C	inactive
CCOC(=O)[C@H]1[C@H]2COc3ccc(C)cc3[C@@H]2N2C(=O)CN(Cc3ccc(F)cc3)C(=O)[C@@]12C	inactive
COc1cc(OC)cc(-c2nnc(N(C)C(=O)c3ccncc3)s2)c1	inactive
Cn1c(=O)c2c(nc(SCC(=O)Nc3ccc(F)cc3)n2Cc2ccccc2)n(C)c1=O	inactive
Cc1ccc(NC(=O)c2cc3cc(C)ccc3n2C)cc1	inactive
Cn1nc(-c2ccccc2)c2cc([N+](=O)[O-])ccc21	inactive
Cc1cccc(NC(=O)N2CCC(CN3CCc4ccccc4C3)CC2)c1C	inactive
COc1cc(C(=O)NCC(c2ccc(Cl)cc2)N2CCOCC2)cc(OC)c1OC (stereo not drawn)	inactive
COc1ccc(OC)c(CNC(=O)CCc2nc(-c3cccs3)no2)c1	inactive
CCOc1ccc(N(Cc2ccccc2)C(=O)c2nc(SCC)ncc2Cl)cc1	inactive
CCCNC(=O)c1ccc(Cn2c(SCC(N)=O)nc3ccccc3c2=O)cc1	inactive
CCCCN(C(=O)C1=NN(c2cc(C)ccc2C)C(=O)CC1)c1c(N)n(CCC)c(=O)[nH]c1=O	inactive
CC1(c2ccc(Cl)cc2)NC(=O)N(CC(=O)c2ccc3c(c2)OCO3)C1=O (stereo not drawn)	inactive
CCOC(=O)Cc1csc(NC(=O)CSc2nc(C)cc(=O)[nH]2)n1	inactive
CCOC(=O)c1ccc(NC(=O)Cc2cccs2)cc1	15.1 µM (active)
CCCC(=O)N(CCN1CCOCC1)c1nc2ccc(OCC)cc2s1	inactive
CC(=O)Nc1ccc(-c2nc3ccccc3o2)cc1	3.01 µM (active)
COc1ccc(-c2nn(-c3ccccc3)cc2/C=C\C(=O)Nc2ccc(C(=O)O)cc2)cc1	15.1 µM (active)
O=C(Cc1ccccc1)Nc1cccc(C(=O)N/N=C/c2ccco2)c1	inactive
COc1ccc(NC(=O)c2ccc3nc(CCc4ccccc4)oc3c2)c(OC)c1	inactive
CCOc1ccc(NC(=O)NNC(=O)c2ccc(Cl)cc2Cl)cc1	inactive
Cc1ccc(NC(=O)Nc2nnc(-c3ccncc3)s2)cc1	inactive
Cc1ccc(/C=N/NC(=O)c2sccc2OCc2ccc(F)cc2)cc1	1.35 µM (active)
CC(Oc1ccc(Cl)cc1)C(=O)OCC(=O)Nc1ncc(Cl)cc1Cl (stereo not drawn)	inactive
Cc1cccc(N2C(=O)c3ccc(C(=O)Nc4cccc(C(=O)O)c4)cc3C2=O)c1	1.51 µM (active)
CCOc1ccccc1CNC(=O)c1cnc2c(-c3ccc(OCC)c(OCC)c3)c(C)nn2c1C	inactive
